The target in assay [1] is Calcium and integrin-binding protein 1 (Homo sapiens) (UniProt Q99828). Nature of the assay: Primary qHTS for Identification of Calcium Integrin Binding Protein 1 (CIB1) Competitor (AID 1508620).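 Further: GST tagged CIB1 binding a fluorescein labelled alphaIIb integrin peptide tracer; top concentration of the series differs between compounds; on the % scale 0 is the no-effect control and ±100 the full control effect.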 A digest of the protocol:
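CIB1-GST (1 uM final) and compound incubated 15 min at room temperature before adding FITC-alphaIIb peptide tracer (100 nM final). Competition for binding read by fluorescence polarization (ex 480, em 540) after another 15 min at room temperature.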
Background: In qHTS, concentration-response curves come from the screen itself.

Assay [2] in a line: Primary qHTS for inhibitors of nuclear receptor binding SET domain protein 2 (NSD2) in an RCH-ACV wild type WT cells (2C) (AID 1645877). Further: potency means the concentration at half of the fitted maximal effect; nearly all actives have a fitted effect of over 70% in size.
For assay [3], the target named is Glutathione peroxidase 1 (Homo sapiens) (UniProt P07203). Put plainly: Primary qHTS Assay for Inhibitors of Recombinant Selenoprotein Glutathione Peroxidase 1 (GPX1) (AID 1845191). Further: nearly all actives have a fitted effect of over 65% in size. An outline of the steps:
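NADPH consumption tracked by fluorescence at 340/450 nm between t=0 and t=15 min, room temperature. Final mix: 10 nM GPX1, 100 nM glutathione reductase, 1 mM GSH, 0.5 mM NADPH, 0.5 mM cumene hydroperoxide, 0.01% BSA; 30 min compound–enzyme preincubation.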

Assay [4] concerns the target Phospholipid hydroperoxide glutathione peroxidase GPX4 (Homo sapiens) (UniProt P36969). Put plainly: Primary qHTS Assay for Inhibitors of Recombinant Selenoprotein Glutathione Peroxidase 4 (GPX4) (AID 1845192). Further: nearly all actives have a fitted effect of over 65% in size. Further: potency means the concentration at half of the fitted maximal effect. Conditions: outcome: dose series up to 50 µM unless noted. A digest of the protocol:
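NADPH consumption followed by fluorescence at 340/450 nm, t=0 and after 15 min at room temperature. Reaction started with cumene hydroperoxide (0.5 mM final) after 30 min compound–GPX4 preincubation; final 200 nM GPX4, 100 nM GR, 1 mM GSH, 0.5 mM NADPH.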

Assay [5] addresses Luciferin 4-monooxygenase (Photinus pyralis) (UniProt P08659). Put plainly: Primary firefly luciferase (FLuc) qHTS assay for identification of artifact compounds. (AID 1845220). Further: nearly all actives have a fitted effect of over 60% in size. An outline of the steps: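 FLuc 10 nM; luciferin 10 uM; ATP 10 uM; Tris-acetate pH 7.6, Mg-acetate 10 mM; 15 min RT preincubation; 5 min reaction; luminescence.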
The nature of assay [6]: Primary fluorescence-based thiol-reactive (MSTI) qHTS assay for identification of artifact compounds. (AID 1845221). Further: nearly all actives have a fitted effect of over 65% in size. Further: potency means the concentration at half of the fitted maximal effect. An outline of the steps: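 A multi-concentration qHTS design tested compounds against 4 uM MSTI, pH 7.4 phosphate-buffered saline. Plates were protected from light for 1 h at room temperature before imaging fluorescence.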
Assay [7] deals with Nanoluciferase (engineered Oplophorus gracilirostris luciferase). Put plainly: Primary Nanoluciferase (NLuc) qHTS assay for identification of artifact compounds. (AID 1845222).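 Further: NLuc secreted into diluted conditioned medium of S16 cells; 0% = DMSO and -100% = no enzyme.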 An outline of the steps: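 NLuc from S16 cell medium (1:55) plus test compounds, 15 min, room temperature. Luminescence after Nano-Glo (1:100) addition, 5 min.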
Assay [8] deals with C33A. Nature of the assay: Primary qHTS to identify gynecologic anti-cancer compounds using libraries of approved drugs and bioactive compounds (AID 1345084). Further: nearly all actives have a fitted effect of over 55% in size. Further: potency means the concentration at half of the fitted maximal effect. The note with it: Gynecologic cancer cell panel viability, ATPlite luminescence, 48 h; series mostly up to 57.5 µM. A digest of the protocol: (§1)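 ATP-based viability (ATPlite), 1,000 cells/well, 16 h pre-incubation, 48 h compound at 37 C, 5% CO2, 15 min RT before read.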

Assay [9] relates to CASKI. The assay is described as above. The note with it: Gynecologic cancer cell panel viability, ATPlite luminescence, 48 h; series mostly up to 57.5 µM. A digest of the protocol:
as §1

Assay [10] relates to Es-2. The assay is described as above. The note with it: Gynecologic cancer cell panel viability, ATPlite luminescence, 48 h; series mostly up to 57.5 µM. A digest of the protocol: as §1
For orientation: In ATP-based viability assays light output follows the ATP content of the culture.

The subject of assay [11] is HeLa. The assay is described as above. The note with it: Gynecologic cancer cell panel viability, ATPlite luminescence, 48 h; series mostly up to 57.5 µM. An outline of the steps:
as §1

In assay [12] the test system is Hek293T. The assay is described as above. Conditions: Gynecologic cancer cell panel viability, ATPlite luminescence, 48 h, control line for the selectivity index; series mostly up to 57.5 µM. A digest of the protocol:
as §1

The test system of assay [13] is JEG-3. The assay is described as above. Conditions: Gynecologic cancer cell panel viability, ATPlite luminescence, 48 h; series mostly up to 57.5 µM. A digest of the protocol: as §1
The test system of assay [14] is Tov-21-G. The description is as above. The note with it: Gynecologic cancer cell panel viability, ATPlite luminescence, 48 h; series mostly up to 57.5 µM. An outline of the steps: as §1
Assay [15] in a line: Primary qHTS for inhibitors of nuclear receptor binding SET domain protein 2 (NSD2) in an isogenic RCH-ACV NSD2 p.E1099K mutant (9B) (AID 1645876). Further: nearly all actives have a fitted effect of over 70% in size. Further: potency means the concentration at half of the fitted maximal effect. On activity change, negative = viability loss: on the % scale 0 is the no-effect control and ±100 the full control effect.
For assay [16], the system named is OV90. Put plainly: Primary qHTS to identify gynecologic anti-cancer compounds using libraries of approved drugs and bioactive compounds (AID 1345084). Further: nearly all actives have a fitted effect of over 55% in size. Further: potency means the concentration at half of the fitted maximal effect. Conditions: Gynecologic cancer cell panel viability, ATPlite luminescence, 48 h; series mostly up to 57.5 µM. An outline of the steps: as §1
For assay [17], the system named is PA-1. The description is as above. The note with it: Gynecologic cancer cell panel viability, ATPlite luminescence, 48 h; series mostly up to 57.5 µM. A digest of the protocol:
as §1

In assay [18] the test system is Tov112D. The assay is described as above. The note with it: Gynecologic cancer cell panel viability, ATPlite luminescence, 48 h; series mostly up to 57.5 µM. An outline of the steps: as §1
The test system of assay [19] is Zika virus NS2B-NS3 protease (linked construct). Put plainly: Primary screen NINDS Rhodamine qHTS for Zika virus inhibitors (AID 1347160). Further: nearly all actives have a fitted effect of over 55% in size. An outline of the steps: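 Aprotinin served as in-plate control. Conditions: 25 nM linked NS2B-NS3, pH 8.0 Tris buffer, titrated compounds, 15 min preincubation and 15 min reaction with 1.5 microM Rhod110 substrate at room temperature.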

Assay [20] in a line: Primary redox qHTS assay for identification of artifact compounds. (AID 1845223).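 Further: 0% = DMSO and 100% = reference compound.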 A digest of the protocol: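 Redox-cycling detection via DTT (250 uM final) oxidation coupled to Amplex Red (25 uM)/HRP (250 mU/mL) in HBSS. 15 min preincubation plus 30 min after DTT, room temperature. Ex/Em 525/598 nm; 4-parameter Hill fit against DMSO and 10 uM DA3003.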

“And” between values parts separate entries of the source, which are not always exact repeats. Equal entries are not always repeated. Inconclusive results are not listed. More than one record can exist for a structure, and the calls need not agree. The source made the active and inactive calls. The call rests on the fitted dose curve; in most records, active means well fitted curve in the direction sought with a large enough effect; inconclusive means small, poorly fitted or top-dose-only effect, or another doubt; inactive means no such curve, though single readings can be large; an effect the other way counts as inactive or inconclusive.

Sequence of Phospholipid hydroperoxide glutathione peroxidase GPX4 (Homo sapiens) (P36969 whole entry, looked up): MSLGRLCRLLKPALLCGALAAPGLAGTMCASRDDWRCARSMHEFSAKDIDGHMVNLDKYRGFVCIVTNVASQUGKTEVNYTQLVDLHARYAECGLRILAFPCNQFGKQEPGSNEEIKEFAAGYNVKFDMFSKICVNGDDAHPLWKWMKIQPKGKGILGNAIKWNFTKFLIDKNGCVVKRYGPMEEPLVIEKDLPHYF
Sequence of Glutathione peroxidase 1 (Homo sapiens) (P07203 whole entry, looked up): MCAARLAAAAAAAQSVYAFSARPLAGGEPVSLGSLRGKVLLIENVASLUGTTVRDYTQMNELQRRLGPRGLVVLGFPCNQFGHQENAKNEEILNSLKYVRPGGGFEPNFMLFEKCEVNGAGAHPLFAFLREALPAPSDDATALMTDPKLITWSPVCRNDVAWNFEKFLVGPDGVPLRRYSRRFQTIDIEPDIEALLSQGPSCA
Sequence of Calcium and integrin-binding protein 1 (Homo sapiens) (Q99828 whole entry, looked up): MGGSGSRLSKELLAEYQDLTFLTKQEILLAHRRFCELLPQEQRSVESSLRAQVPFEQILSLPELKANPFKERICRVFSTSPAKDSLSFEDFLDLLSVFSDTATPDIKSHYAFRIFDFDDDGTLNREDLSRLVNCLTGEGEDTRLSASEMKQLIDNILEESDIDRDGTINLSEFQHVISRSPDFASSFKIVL

Regarding `COCCOCCOc1ccc(C2=N[C@@](C)(C(=O)O)CS2)c(O)c1`, the outcome in assay [1] was inactive. For the same compound, the Potency is 10.3 µM (active) in assay [2] and 0.377 µM (active) in assay [6]. Further, the Potency entry in assay [3], in assay [4], in [5], in assay [7], in assay [8] and in assay [9] was “inactive” each time. The Potency result in assay [10], in assay [11], in assay [12], in assay [13] and in assay [14] was “inactive” throughout.
For the compound `C[C@@H]1COCCN1c1cc(C2(S(C)(=N)=O)CC2)nc(-c2ccnc3[nH]ccc23)n1` (stereo partly specified), the result in assay [1] was inactive. In addition, the Potency is 662 nM (active) and 3.66 µM (active) in assay [15]; 662 nM (active) and 2.31 µM (active) in assay [2]; 20.2 µM (active) in assay [4].
For `CC1CCC2C(=CCC(O)C2(C)C)C1(C)Cc1c(O)cc(CO)c(C=O)c1O` (stereo unspecified), the result in assay [1] was inactive. Also, the Potency result in assay [4], in assay [5], in assay [6], in assay [7], in [8] and in assay [9] was “inactive” in each case. Moreover, the Potency result in assay [10], in assay [11], in assay [12], in assay [13], in assay [16] and in assay [17] was “inactive” throughout. Moreover, the Potency result in [14] and in [18] was “inactive” throughout.
`CC1CCC2C(C)(C)C(O)CCC2(C)C12Cc1c(O)cc3c(c1O2)CN(C(CCCN=C(N)N)C(=O)O)C3=O` (stereo unspecified): the Potency entry in assay [19], in [3], in assay [4], in assay [5], in assay [6] and in assay [20] was “inactive” in each case. Besides, the Potency entry in assay [8], in assay [9], in assay [10], in assay [11], in assay [13] and in [16] was “inactive” in each case. For the same compound, the Potency result in assay [14] is “inactive”. In assay [1], the outcome was inactive. The Potency in [2] was 8.93 µM (active).
For the compound `Cc1ccccc1C(=O)Nc1ccc(C(=O)N2CCC[C@@H](O)c3cc(Cl)ccc32)c(C)c1`, the Potency result in assay [19], in [3], in assay [4], in assay [5], in assay [6] and in assay [7] was “inactive” each time. In addition, the Potency entry in assay [20], in assay [8], in [9], in assay [10], in assay [11] and in assay [12] was “inactive” each time. For the same compound, the Potency result in assay [13], in assay [16], in [17], in assay [14] and in assay [18] was “inactive” in each case. Moreover, in assay [1], the result was inactive.
On to `Nc1ncnc2c1ncn2[C@@H]1O[C@H](CO)C[C@H]1O`, for which, in assay [1], the result was inactive. For the same compound, the Potency in assay [15] is 10.3 µM (active) and inactive. For the same compound, the Potency result in assay [3], in assay [4], in assay [5], in assay [7], in assay [20] and in assay [8] was “inactive” in each case. Moreover, the Potency entry in [9], in assay [13], in assay [16] and in assay [18] was “inactive” each time.
Regarding `C=CC(=O)Nc1cc(Nc2nccc(-c3cn(C)c4ccccc34)n2)c(OC)cc1N(C)CCN(C)C`, the Potency entry in assay [19], in assay [3], in assay [4], in assay [5] and in assay [7] was “inactive” throughout. The result in [1] was inactive. Moreover, the values for the Potency in assay [15], in assay [9] and in assay [17] were 3.32 µM (active), 14.1 µM (active) and 25.1 µM (active), respectively.
In the case of `CC1CCC(n2c3cnccc3c3cnc(Nc4ccc5c(n4)CCN(C(=O)CO)C5)nc32)CC1` (stereo unspecified), the Potency entry in assay [19], in [3], in [4], in [5], in [6] and in assay [7] was “inactive” in each case. Besides, the Potency result in assay [8], in assay [9], in [10], in assay [11], in [12] and in [13] was “inactive” in each case. Besides, the Potency result in assay [16], in [14] and in assay [18] was “inactive” each time. For the same compound, the result in assay [1] was inactive. The Potency in assay [15] is 2.59 µM (active); in [2], 2.31 µM (active). For the same compound, the activity change, negative = viability loss in [15] was -24.3% [at 9.23 µM] (inactive).

(Values after PubChem BioAssay (NCATS).)
